Most compounds without a hit are left out; they make up all but 5.4% or so of the library.
Vaccinia Venus = inhibitors of vaccinia virus (Venus reporter). hit rate 0.46% among 330,000. Potency, µM (doses to about 36.5 µM), for the others: top-dose activity change, negative = inhibition, most hits filed as inhibitors. Vaccinia virus Venus reporter expression, fluorescence; calls by dose curve; tested in A549 cells; note: nearly all actives have a fitted effect of over 30% in size
FMDV antiviral = foot and mouth disease virus antiviral activity. Potency, µM (series often up to 57.9 µM), without a hit: at the highest dose activity change, negative = inhibition, actives largely listed as inhibitors. hit rate 1.2% among 410,000. FMDV antiviral cell-based qHTS; calls by dose curve; tested in HEK293T cells; note: read-out not given here; nearly all actives have a fitted effect of over 45% in size
Lassa entry inh = blocks Lassa virus binding to or entry into cells; Lassa virus pseudotype entry inhibition, cell reporter; Potency, µM (doses to about 37.9 µM), for inactives: top-dose activity change, negative = inhibition, actives largely listed as inhibitors; hit rate 1.2% among 300,000; calls by dose curve; tested in HEK293 cells; note: nearly all actives have a fitted effect of over 50% in size
Sm TGR block = S. mansoni TGR enzyme inhibition; hit rate 3% among 360,000; Potency, µM (top dose mostly 114 µM), for inactives: at the highest dose activity change, negative = inhibition, most hits filed as inhibitors; purified TGR, DTNB reduction, TNB absorbance 405 nm; Q962Y6; AID 485364; active = well fitted inhibition curve with a large enough effect; inconclusive = small, poorly fitted or top-dose-only effect; inactive = no such curve, though single readings can be large or run the other way; note: nearly all actives have a fitted effect of over 60% in size
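First, TGR (20 nM dispensed) and NADPH were mixed with compound. Second, a 15 min room-temperature incubation followed. Third, further NADPH and then DTNB were added to start the reaction. Finally, TNB absorbance was monitored kinetically.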
Marburg entry inh = blocks Marburg virus binding to or entry into cells; Potency, µM (highest dose often 37.8 µM), without a hit: top-dose activity change, negative = inhibition, most hits filed as inhibitors; Marburg virus pseudotyped entry inhibition, cell reporter; hit rate 1.8% among 300,000; calls by dose curve; tested in HEK293 cells
VACV mCherry inh = inhibitors of vaccinia virus infection (mCherry reporter signal); hit rate 0.63% among 310,000; Vaccinia virus mCherry reporter infection, fluorescence; Potency, µM (highest dose often 36.5 µM), for inactives: at the highest dose activity change, negative = inhibition, most hits filed as inhibitors; AID 720579; calls by dose curve; tested in A549 cells; note: nearly all actives have a fitted effect of over 35% in size
Numbers without * were called inactive; [ ] = another dose, or the depositor's remark. % is set by controls: 0 for no effect and ±100 for the full control effect; potency is the fitted concentration of half-maximal effect.

`C[C@H](ON=C1[C@H]2CCn3c(=O)n(-c4ccccc4)c(=O)n3[C@@H]2[C@H](O)[C@@H]2O[C@H]12)c1cn([C@H](CO)Cc2ccccc2)nn1` gave Lassa entry inh inconclusive and Marburg entry inh 6.8%[14.2 µM].
CCOC(=O)c1ccc(NC(=O)CCc2c(C)nc3c(c(C)nn3-c3ccccc3)c2C)cc1 was read as Vaccinia Venus -12.5%, FMDV antiviral -22.3%, Lassa entry inh 3.0%[46.1 µM], Sm TGR block -3.1%, Marburg entry inh -10.0%[46.1 µM] and VACV mCherry inh -14.4%.
Screening COCc1ccc(C(=O)N2CCOc3c(cc(-c4cc(C)c5cccc(OC)c5n4)cc3OC)C2)o1 returned Vaccinia Venus -8.2%, FMDV antiviral -4.6% and VACV mCherry inh -16.3%.
`Cc1ccc(Sc2ccc(NC(=O)CCl)cc2)cc1C` gave FMDV antiviral 28.2µM*, Lassa entry inh inconclusive, Sm TGR block inconclusive and Marburg entry inh inconclusive.
Screening Cc1cc(C)cc(NC(=O)CN(C)S(=O)(=O)c2ccc3c(c2)CCC(=O)N3)c1 returned Vaccinia Venus 2.1%, FMDV antiviral -4.1%, Lassa entry inh 10.1%[46.1 µM], Sm TGR block -1.3%, Marburg entry inh -1.4%[46.1 µM] and VACV mCherry inh -15.1%.
Screening CCC(C(=O)n1cccc1C#N)c1ccccc1C (configuration not stated) returned Vaccinia Venus inconclusive, FMDV antiviral -19.2%, Sm TGR block 50.1µM* and VACV mCherry inh inconclusive.
`Cc1cc(O)cc(O)c1C(=O)OC1(C)C(=O)C=C2C=C(C=CC(=O)O)OC=C2C1=O` (configuration not stated) gave Lassa entry inh inconclusive and Marburg entry inh -31.0%[14.2 µM].
N#CC(C#N)=c1ccc2c(c1)N1C3=C(CCCC3)CC3CCCCC31N=2 (configuration not stated) was read as Vaccinia Venus 4.4%, FMDV antiviral 39.8µM*, Lassa entry inh 11.3%, Sm TGR block 0.4% and Marburg entry inh -16.3%[46.1 µM].
Screening Cc1c(Cl)cccc1NC(=S)NCCc1ccccn1 returned Vaccinia Venus -9.8%, FMDV antiviral -4.5%, Lassa entry inh -28.4%, Sm TGR block 0.8%, Marburg entry inh 2.2%[14.2 µM] and VACV mCherry inh inactive.
For COc1ccc(-c2nnc(Sc3nc4ccccc4o3)c3ccccc23)cc1 the results were Vaccinia Venus 11.2µM*, Lassa entry inh -6.3%, Sm TGR block 34.8%, Marburg entry inh inconclusive and VACV mCherry inh 8.91µM*.
Cc1noc2ncnc(N3CCN(c4cccc(Cl)c4)CC3)c12 was read as FMDV antiviral 25.1µM* and Sm TGR block 6.9%.
Cc1cccc(NC(=O)c2ccc(-c3ccccc3[N+](=O)[O-])o2)c1 was read as Vaccinia Venus -12.7%, FMDV antiviral 1.1%, Sm TGR block 3.55µM*, Marburg entry inh 13.9%[46.1 µM] and VACV mCherry inh -19.3%.
Screening O=C(CN(c1ccc(Cl)cc1)S(=O)(=O)c1ccccc1)N/N=C/c1ccco1 returned Vaccinia Venus -19.6%, FMDV antiviral -12.9%, Lassa entry inh -20.5%, Sm TGR block inconclusive and Marburg entry inh -22.8%.
Cc1ccc(S(=O)(=O)NN2C(=O)c3ccccc3NC2c2ccccn2)cc1 (configuration not stated) was read as Vaccinia Venus -7.3%, FMDV antiviral -15.6%, Lassa entry inh inconclusive, Sm TGR block 2.3%, Marburg entry inh 7.94µM* and VACV mCherry inh -3.6%.
`COc1ccc(N=Nc2ccc(O)c3ncccc23)cc1` gave FMDV antiviral 1.8% and Sm TGR block -13.9%.
For COc1cc(CN2CCN(c3cccc(C)c3C)CC2)cc(OC)c1O the results were FMDV antiviral -3.5%, Lassa entry inh 19.0%, Sm TGR block 31.6µM* and Marburg entry inh inconclusive.
`S=C(NCC1CCCO1)N1CCN(c2nc(-c3ccc(Cl)cc3)cs2)CC1` (configuration not stated) gave Vaccinia Venus inconclusive, FMDV antiviral 15.8µM*, Lassa entry inh inconclusive, Sm TGR block 8.8%[57.1 µM], Marburg entry inh inconclusive and VACV mCherry inh inconclusive.
CCC(=O)Oc1ccc2c(c1)O/C(=C\c1ccco1)C2=O was read as Vaccinia Venus -12.6%, FMDV antiviral -0.8%, Lassa entry inh 0.7%[46.1 µM], Sm TGR block 11.2µM*, Marburg entry inh 9.5%[46.1 µM] and VACV mCherry inh inactive.
For CCC(C)(C)n1nnnc1C(c1ccc2ncccc2c1)N1CCN(c2nc3ccccc3s2)CC1 (configuration not stated) the results were Vaccinia Venus -24.9%, FMDV antiviral -27.4%, Lassa entry inh inconclusive, Sm TGR block -6.9%, Marburg entry inh inconclusive and VACV mCherry inh inconclusive.
Screening O=S(=O)(Nc1cccc2ccccc12)c1cccs1 returned Vaccinia Venus -12.1%, FMDV antiviral 24.2%, Lassa entry inh 24.0%[46.1 µM], Sm TGR block -17.4%, Marburg entry inh 9.1%[46.1 µM] and VACV mCherry inh -15.4%.
For COc1ccc(C(=O)Nn2c(SCC(=O)NC3CCCC3)nc3ccccc3c2=O)cc1 the results were FMDV antiviral 17.8µM*, Lassa entry inh inconclusive, Sm TGR block -26.0% and Marburg entry inh inconclusive.
For O=C(CCCc1ccccc1)NC1CC(=O)N(c2ccc(F)cc2)C1 (configuration not stated) the results were Vaccinia Venus -4.6%, FMDV antiviral -13.0%, Lassa entry inh -18.5%[46.1 µM], Sm TGR block -1.3% and VACV mCherry inh -9.0%.
COc1cc(NC(=O)CCS(=O)(=O)c2nc(-c3cccs3)cc(C(F)(F)F)n2)cc(OC)c1OC was read as Vaccinia Venus -22.7%, FMDV antiviral 25.1µM*, Lassa entry inh inconclusive, Sm TGR block inconclusive, Marburg entry inh inconclusive and VACV mCherry inh inconclusive.
Screening O=C(N/N=C/c1ccco1)C1CC1 returned Vaccinia Venus -8.3%, FMDV antiviral -15.8%, Lassa entry inh 19.4%, Sm TGR block 1.9%, Marburg entry inh 13.8% and VACV mCherry inh inactive.
For CC(C)c1ccc(S(=O)(=O)c2cnc(SCC(=O)Nc3ccc(F)cc3F)nc2N)cc1 the results were Vaccinia Venus 1.0%, FMDV antiviral inconclusive, Lassa entry inh inconclusive, Sm TGR block -0.1% and VACV mCherry inh -1.4%.
`CC(=O)Nc1ccc(Oc2ccccc2)cc1` gave FMDV antiviral -4.2% and Sm TGR block 1.6%.
`Cc1ccc(-n2ncc3c(N4CCN(c5ccccc5)CC4)ncnc32)c(C)c1` gave FMDV antiviral 3.16µM*, Lassa entry inh inconclusive, Sm TGR block 16.0% and Marburg entry inh -15.9%.
`O=S(=O)(CC(CN1CCOCC1)N1CCOCC1)c1ccccc1` (configuration not stated) gave Vaccinia Venus -7.0%, FMDV antiviral -11.5%, Sm TGR block 1.2% and VACV mCherry inh -4.1%.

Compound activity as filed in PubChem.
